From PubChem BioAssay
AMA1-RON2 inh: qHTS for Inhibitors of AMA1-RON; Towards Development of Antimalarial Drug Lead: Primary Screen; AID 720542, 2013; hit rate 0.2% among 360,000; Potency, µM (titrated, usually from 58.2 µM), inactives show at the top dose activity change, negative = inhibition, usual class: inhibitors; Plasmodium falciparum AMA1 (3D7) - RON2 peptide interaction; AlphaScreen AMA1-biotinylated RON2 peptide binding;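 further: 0% = vehicle wells and -100% = peptide control; nearly all actives have a fitted effect of over 45% in size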
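AMA1 (3D7) with his tag at 25 nM final met compounds first, then biotinylated RON2 peptide at 25 nM; detection used donor plus acceptor beads, 10 µg/mL apiece, read by AlphaScreen after 30 min at room temperature.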
AmpC inh no detg: qHTS Inhibitors of AmpC Beta-Lactamase (assay without detergent). AID 485341, 2010. AmpC nitrocefin hydrolysis, absorbance 480 nm, 0.0001% Triton. P00811. Potency, µM (highest dose often 57.1 µM), inactives show at the top dose activity change, negative = inhibition, actives largely listed as inhibitors. hit rate 0.52% among 330,000;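 further: plate controls were no compound for no effect and no enzyme for full effect; nearly all actives have a fitted effect of over 20% in size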
Target sequence (P00811 whole entry, looked up): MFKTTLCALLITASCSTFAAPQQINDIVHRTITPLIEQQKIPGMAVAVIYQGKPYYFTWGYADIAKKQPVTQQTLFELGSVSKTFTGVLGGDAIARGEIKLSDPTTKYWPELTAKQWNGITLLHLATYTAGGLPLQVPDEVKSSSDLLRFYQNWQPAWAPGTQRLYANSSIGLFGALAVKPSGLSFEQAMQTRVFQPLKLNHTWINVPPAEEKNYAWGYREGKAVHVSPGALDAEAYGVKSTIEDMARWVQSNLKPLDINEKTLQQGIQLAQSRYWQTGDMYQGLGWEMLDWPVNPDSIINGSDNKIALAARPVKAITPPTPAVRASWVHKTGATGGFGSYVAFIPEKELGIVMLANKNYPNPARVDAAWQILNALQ
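20 mM phosphate pH 7.0 + 0.01% (detergent screen) or 0.0001% Triton X-100; 5.3 nM AmpC reagent; cpd preinc 15 min RT; nitrocefin (800 uM stock) to start; A480 q20 s × 4 min; Activity was normalised to no-enzyme and no-compound control wells.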
AmpC detergent: qHTS Inhibitors of AmpC Beta-Lactamase (assay with detergent) | AID 485294, 2010 | hit rate 0.041% among 370,000 | P00811 | AmpC hydrolysis of nitrocefin, absorbance 480 nm, 0.01% Triton | Potency, µM (highest dose often 114 µM), for the others: at the highest dose activity change, negative = inhibition, most hits filed as inhibitors;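 further: 0% = no-compound wells and -100% = no-enzyme wells; nearly all actives have a fitted effect of over 25% in size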
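20 mM phosphate pH 7.0 + 0.01% (detergent screen) or 0.0001% Triton X-100; 5.3 nM AmpC reagent; cpd preinc 15 min RT; nitrocefin (800 uM stock) to start; A480 q20 s × 4 min; Activity was normalised to no-enzyme and no-compound control wells.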
Giardia FBPA inh: qHTS Assay for Inhibitors of Fructose-1,6-bisphosphate Aldolase from Giardia Lamblia; AID 2451, 2010; Potency, µM (top dose mostly 59.6 µM), inactives show top-dose activity, negative = inhibition, usual class: inhibitors; A8B2U2; hit rate 0.71% among 290,000; purified Giardia FBPA; further: nearly all actives have a fitted effect of over 55% in size
Target sequence (A8B2U2 whole entry, looked up): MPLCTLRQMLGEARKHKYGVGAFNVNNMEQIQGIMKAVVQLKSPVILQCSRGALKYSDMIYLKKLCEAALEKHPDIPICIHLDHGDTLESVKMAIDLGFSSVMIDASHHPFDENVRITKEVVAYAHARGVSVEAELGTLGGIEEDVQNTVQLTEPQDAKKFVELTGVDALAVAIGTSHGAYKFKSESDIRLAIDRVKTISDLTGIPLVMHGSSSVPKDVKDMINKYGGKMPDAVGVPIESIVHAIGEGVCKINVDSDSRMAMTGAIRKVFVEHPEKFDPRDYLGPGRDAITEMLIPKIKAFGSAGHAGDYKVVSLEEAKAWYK
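40 nM FBPA preincubated 10 min at RT with compound (up to 57.5 uM final), then substrate plus GAPDH/TPI/NAD/arsenate coupling and diaphorase/resazurin added. Fluorescence read after 20 min at RT, 525/598 nm.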
Numbers without * were called inactive; ? = inconclusive; nt = not tested or not shown; [ ] = another dose, or the depositor's remark. In the library only some 1.1% were active in any assay of this set; here they are far more common. The call rests on the fitted dose curve; in most records, active means well fitted curve in the direction sought with a large enough effect; inconclusive means small, poorly fitted or top-dose-only effect, or another doubt; inactive means no such curve, though single readings can be large; an effect the other way counts as inactive or inconclusive. Unless noted, on the % scale 0 is the no-effect control and ±100 the full control effect; potency means the concentration at half of the fitted maximal effect.

SMILES	AMA1-RON2 inh	AmpC inh no detg	AmpC detergent	Giardia FBPA inh
CCOC(=O)N1CCc2[nH]c3ccc(C)cc3c2C1	40µM*	24%	4%	9%
O=C(CSc1nc2c([nH]c3ccccc32)c(=O)n1-c1cccc(C(F)(F)F)c1)N1CCc2ccccc21	nt	nt	-3%	nt
CC(C)C(=O)Nc1nc2cc3c(cc2s1)OCO3	-7%	10µM*	?	-1%
COc1cc(C(=O)n2nc(C)c(Sc3ccc(Cl)cc3)c2C)cc(OC)c1OC	nt	nt	21%	nt
Cc1cc(C)c(C(=O)CSc2nc3ccccc3c(=O)[nH]2)cc1C	-1%	18µM*	?	1%
CCn1c2ccccc2c2cc(NC(=O)COc3ccccc3)ccc21	-4%	25µM*	-7%	-1%
COc1cccc(CNC(=O)CN(c2ccc(C)cc2)S(=O)(=O)N(C)C)c1OC	nt	nt	6%	nt
COC(=O)[C@H](C(C)C)N(Cc1ccccc1)S(=O)(=O)CCN1CCN(c2ccccc2)CC1	-11%	42%	nt	nt
O=C(c1ccco1)N1CCN(Cc2ccc(Cl)cc2)CC1	-18%	0%	0%	?
CN1CCC(c2c[nH]c3ccccc23)C1 (centres undefined)	4%	-12%	0%	-19%
O=C(NCCc1ccccc1)c1ccc(S(=O)(=O)N2CCCCC2)cc1	-3%	nt	nt	nt
CCS(=O)(=O)Nc1cc(-c2cn3ccc(C)cc3n2)ccc1C	nt	nt	22%	nt
CCOC(=O)N1CCN(c2ncnc3nc[nH]c23)CC1	-9%	45µM*	?	-5%
Cc1nc2ccc(NC(=O)N(C(C)C)C(C)C)cc2s1	2%	-17%	-5%	-11%
N#Cc1cccc(-c2ccc3ncnc(NCc4ccccc4)c3c2)c1	nt	nt	nt	1%
CCC1OC(C)Cc2[nH][nH]c(=O)c21 (centres undefined)	3%	nt	nt	nt
Cc1cnc(C2OCCO2)c2cccc(N)c12	-7%	nt	nt	nt
CCCCC#Cc1ccc(C(=O)NNC(=O)Nc2cc(Cl)cc(Cl)c2)o1	125%	14µM*	5%	-5%
Cn1c2cc(B(O)O)sc2c2cnn(Cc3c(F)cccc3Cl)c(=O)c21	nt	5µM*	2.5µM*	nt
Oc1ccc(-c2csc(Nc3ccccn3)n2)cc1O	2%	1.6µM*	-8%	-17%
CCN(CC)C(=O)CSC(Nc1ccc(F)cc1)=C(C#N)C#N	11%	14µM*	2%	-10%
CC1CCN(S(=O)(=O)c2ccc3c(c2)N(CC(=O)NCCc2ccc(Cl)cc2)C(=O)CO3)CC1	nt	nt	9%	nt
COc1ccc(-c2nc(SCC(=O)NCc3nc4ccccc4n3C)n3[nH]c(=O)cc3n2)cc1	nt	nt	3%	nt
Fc1ccc(-n2[nH]nnc2=S)cc1N1CCCC1	27%	-28%	?	14%
Cc1nc2c(=O)[nH]c(=S)[nH]c2[nH]c1=O	28µM*	nt	nt	nt
SMILES	AMA1-RON2 inh	AmpC inh no detg	AmpC detergent	Giardia FBPA inh
Cn1cnnc1SCC(=O)Nc1nc(-c2ccccc2)cs1	2%	-21%	79µM*	-4%
Cc1cc(SCC(=O)OC/C(O)=C(\C#N)c2nc3ccccc3[nH]2)c(C)cc1Br	86%	10µM*	-6%	-12%
O=C(c1ccc(Cl)s1)N1CCN(S(=O)(=O)c2ccc(Cl)cc2)CC1	42%	-5%	nt	nt
Cc1ccc(S(=O)(=O)N(C)c2ccc(OCC(=O)Nc3nc(-c4ccccc4)cs3)cc2)cc1	9%	2µM*	-9%	-3%
O=C1/C(=C/c2ccc(O)c(O)c2)SC(=S)N1Nc1ccccc1	?	25µM*	2%	?
COc1ccc(C(=O)Nc2ccc(S(=O)(=O)N3CCc4ccccc43)cc2)cc1	2%	nt	nt	nt
CCOc1ccccc1N1CCN(C2=C(NS(=O)(=O)c3cccs3)C(=O)c3ccccc3C2=O)CC1	10µM*	-13%	?	?
CC(C)NC(=O)Cn1ncn2c(cc3cc(F)ccc32)c1=O	nt	nt	17%	nt
Cc1cccc(-c2nc3c4ccccc4nc(N4CCN(c5cc(C)ccc5C)CC4)n3n2)c1	nt	nt	15%	nt
COc1cc2c(C#N)c(N3CCCCC3)nc(N)c2c(N)n1	40%	-25%	?	2.2µM*
COc1cc2c(C#N)c(N3CCc4ccccc4C3)nc(N)c2c(N)n1	?	-23%	?	1.8µM*
CC1=C(C(=O)N(C(C)C)C(C)C)CC(CC(=O)NCc2ccco2)C(=O)N1CCC1=CCCCC1 (centres undefined)	-4%	nt	nt	nt
Cc1ccc(N2CCN(CC3CC=CCC3)CC2)cc1 (centres undefined)	-25%	-24%	-13%	-3%
CCCOc1ccc(CNC(=O)Cn2c(=O)oc3ccccc32)cc1	-5%	7.9µM*	15%	5%
Cc1ccnc(NC(=O)COc2ccc3c(c2)CCC3)c1	-6%	-24%	-2%	nt
COc1ccc(NC(=O)c2oc3ccc(S(=O)(=O)N(C)C4CCCCC4)cc3c2C)cc1Cl	nt	nt	-5%	nt
Cc1ccc(NC(=O)CSc2nnc(-c3ccc(Br)cc3)o2)c(C)c1	nt	nt	8%	nt
CCN(CC)S(=O)(=O)c1cccc(-c2n[nH]c(=S)n2Cc2ccccc2)c1	85%	-36%[11.4 µM]	?	11%
CC1=C/C(=N\OS(=O)(=O)c2ccccc2)C(C)=CC1=O	?	-11%	-10%	7.9µM*
Oc1ccc(-c2cn3ccccc3n2)cc1O	22µM*	-10%	-14%	-7%
CC(OC(=O)c1ccc(NC(=O)CC#N)cc1)C(=O)Nc1ccc(Oc2ccccc2)cc1 (centres undefined)	nt	6.3µM*	7%	nt
O=C(Cc1ccc(F)cc1)Nc1cccc(-c2nc3cccnc3s2)c1	nt	nt	1%	nt
Cc1ccc(S(=O)(=O)NC(=O)C2(C)CCN2C(=O)Cc2ccc(C(C)(C)C)cc2)cc1 (centres undefined)	-14%	nt	nt	nt
CN1CCN(Cc2c(O)ccc3occ(C(=O)c4ccccc4)c23)CC1	2%	26%	-7%	-7%
COCCNC(=O)C1CCCN(Cc2ccc(C)cc2)CC1 (centres undefined)	18%	nt	nt	nt
Nc1nc(SCC(=O)c2ccc(F)cc2)n[nH]1	3%	-19%[11.4 µM]	-15%	-1%
N#CCC(=O)Nc1ncc(Cc2ccccc2Cl)s1	107%	18µM*	-8%	1%
Clc1ccc(CNc2ccc(N3CCN(Cc4ccccc4)CC3)cc2)cc1	7.9µM*	25%	-1%	-1%
Cn1c(=O)c2c(-c3ccc(C(C)(C)C)cc3)n(N3CCOCC3)cc2n(C)c1=O	2%	-10%	35µM*	5%
COc1ccccc1NC(=O)Cn1c(=O)oc2cc(S(=O)(=O)NCc3ccccc3)ccc21	nt	nt	17%	nt
